Source: PubChem (Sanford-Burnham Center for Chemical Genomics)
CYP2C19 activ – increases human CYP2C19 enzyme activity. activation factor at 5 µM. P33261. recombinant CYP2C19, luciferin-H EGE luminescence; stronger effect = higher value; 0 = fully inhibited enzyme, 1 = untreated enzyme. 96,000 tested, under 10 active;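 active = activation factor of at least 2 at 5 µM in the primary screen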;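 note: 0 = wells with 2.5 mM tranylcypromine and 1 = vehicle-only wells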
CYP2C9 activ – increases human cytochrome P450 2C9 activity; recombinant CYP2C9, luciferin-H conversion, luminescence; stronger effect = higher value; factor 1 = untreated enzyme, 0 = blocked; activation factor at 5 µM; 96,000 tested, 1.4% active;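 active = activation factor of 2 or more for CYP2C9 at a 5 µM dose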;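 note: 0 = sulfaphenazole-blocked wells and 1 = vehicle-only wells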
CYP2C9 inhib – human CYP2C9 inhibition. P11712. inhibition, % at 5 µM. CYP2C9 Supersomes, luciferin-H conversion, luminescence. 96,000 tested, 20% active;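 active = blocking of liver enzyme CYP2C9 beyond about 50% at 5 µM, limit read from the data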
CYP2C19 inh – human CYP2C19 inhibition; P33261; CYP2C19 Supersomes, luciferin-H EGE luminescence, 30 min; inhibition, % at 5 µM; 96,000 tested, 21% active;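 active = CYP2C19 inhibition above a set limit at 5 µM in the primary screen, cut at about 50% in these data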;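 note: plate controls were negative control wells for no effect and 2.5 mM tranylcypromine positive control for full effect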
Pyk2 oligo antag – Pyk2 (human) oligomerization antagonism. Q14289. Q293 cells, Pyk2 FERM NanoBiT luminescence; stronger effect = lower value. z-score (the deposit names both 25 µM and 10 µM). 99,000 tested, 0.83% active. AID 1347419;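 active = Z-score of -3 or lower, scaled per plate to the spread of control and sample wells; inactive = z-score above -3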;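 note: negative z-score means lost luminescence so less FERM oligomerization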
Active calls of the source: *; . = no result given. Hits are enriched below; roughly 28% of the tested compounds scored in any of these assays.

SMILES	CYP2C19 activ	CYP2C9 activ	CYP2C9 inhib	CYP2C19 inh	Pyk2 oligo antag
NC(=O)CSc1nc2ccccc2n1Cc1ccccc1F	0.4	1	-0.9	57.2*	0.06
CCCCn1c(SCC(=O)N2c3ccccc3Sc3ccccc32)nc2c1c(=O)n(C)c(=O)n2C	.	.	.	.	-2.59
CC(=O)c1cn(CC(=O)NCC2CCCO2)c2ccccc12 (stereo not drawn)	0.8	1	-2.5	17.1	0.24
CCc1ccccc1NC(=O)CSc1nc(-c2ccccc2)nn1C(=O)c1cccc([N+](=O)[O-])c1	0.2	0.3	73.8*	76.4*	.
Brc1ccc(-c2nc(-c3cccnc3)no2)o1	0.1	0.5	46.8	85.4*	-0.61
N#Cc1ccc(CSc2nnc(-c3ccccn3)n2-c2ccccc2)cc1	0.2	0.6	43.2	78.1*	-0.79
Cc1ccc(S(=O)(=O)NC2OC(=O)C(Cl)=C2Cl)cc1 (stereo not drawn)	1.2	1.1	-5.7	-18.6	0.49
Clc1ccc(-c2noc(CSc3nnc(Cc4cccs4)n3-c3ccccc3)n2)cc1	0.5	0.6	43.6	49.6	.
Cc1ccc(S(=O)(=O)N2Cc3ccccc3CC2C(=O)Nn2cnnc2)cc1 (stereo not drawn)	0.5	0.6	35.1	54.9*	-0.91
Cn1c(SCC(=O)c2ccccc2)nnc1-c1cccnc1	0.9	0.9	6.7	12.0	0.18
Cc1oc2cc(O)ccc2c(=O)c1Oc1ccccc1	0.7	2*	-100.1	27.4	0.69
COCCn1c(SCC#N)nnc1-c1ccc2c(c1)OCO2	0.8	0.9	11.2	16.0	-0.39
O=C(COC(=O)c1ccco1)Nc1nc2ccccc2s1	0.7	0.7	34.8	33.0	0.95
CC(=O)c1c(C(C)=O)c(C)n(C2CCCCC2)c1C	.	.	.	.	2.22
CCOC(=O)CSc1nc(-c2ccncc2)ccc1C#N	0.9	0.7	30.1	10.8	0.09
Cc1cc(C(=O)NCCCN2CCN(C3CCCCC3)CC2)n(-c2ccccc2)n1	1.1	1.1	-6.5	-12.5	.
CCC(=O)N/N=C(\C)CC(=O)Nc1ccc2ccccc2c1	0.9	1.1	-10.2	7.2	-0.59
CN1CCN(C(=O)c2ccc3c(c2)OCCO3)CC1	.	.	.	.	0.08
COc1ccc(S(=O)(=O)N(CCc2ccccc2)CC(=O)NCCCO)cc1	0.5	1.2	-17.2	51.1*	0.62
COc1ccc(C(N)CCc2ccco2)cc1 (stereo not drawn)	0.7	0.9	14.3	30.3	-0.43
Cc1cc2ncn(C(=O)c3c(-c4ccccc4Cl)noc3C)c2cc1C	0.6	0.6	44.1	37.6	0.13
Cc1noc(C)c1C(=O)N1CCC(Cc2ccccc2)CC1	0	0.3	73.4*	98.8*	0.14
CCC1CCc2c(sc3nc(SCC(=O)NCc4ccco4)n(-c4ccccc4)c(=O)c23)C1 (stereo not drawn)	.	.	.	.	-0.7
CCc1cc(-c2n[nH]c(=S)n2C(C)c2ccccc2)cs1 (stereo not drawn)	0.2	0.1	86.9*	81.5*	0.06
CS(=O)(=O)N(Cc1ccccc1)c1ccc(C(=O)N2CCN(c3cccc(Cl)c3)CC2)cc1	0.1	0	98.1*	91.6*	-0.17
SMILES	CYP2C19 activ	CYP2C9 activ	CYP2C9 inhib	CYP2C19 inh	Pyk2 oligo antag
CCOC(=O)N1CCN(Cc2nc(-c3ccc(OC)cc3)no2)CC1	.	.	.	.	0.4
CN1CCN(C(=S)c2ccc(OCC(=O)Nc3cccc(C(F)(F)F)c3)cc2)CC1	.	.	.	.	0.61
Cc1c(C(=O)Nc2ccc3c(c2)OCO3)sc2ncn(CC(=O)N3CC(C)CC(C)C3)c(=O)c12 (stereo not drawn)	0.8	0.2	78.9*	23.4	3.17
O=C(CNC(=O)c1ccco1)OCc1ccc(C(=O)Oc2ccccc2)cc1	0.5	0.4	57.6*	45.8	2.45
CCOc1cc(-c2noc(-c3ccncc3)n2)cc(Br)c1OC	0.2	0.7	31.5	76.1*	0.85
O=C1C2C3c4ccccc4C(c4ccccc43)C2C(=O)N1Cc1ccco1 (stereo not drawn)	0.9	1	-0.7	9.9	2.14
CNC(=S)NNC(=O)Cn1ccc(C)n1	1.1	1.2	-22.6	-7.5	0.04
CCCn1c(C)cc(=O)c2cc(NC(=O)c3cnccn3)ccc21	1	1.1	-8.6	-0.4	-0.21
CCc1ccc(NC(=O)NCCN2CCc3ccccc3C2)cc1	.	.	.	.	0.18
O=C(Nc1cccnc1)c1ccc(Cl)c(S(=O)(=O)N2CCCCCC2)c1	0.1	0.1	85.4*	87.8*	0.26
COc1cccc(C(c2nnnn2Cc2ccco2)N2CCN(c3cccc(C)c3C)CC2)c1OC (stereo not drawn)	0.4	0.3	70.0*	55.5*	-3.88*
CSc1ccccc1NC(=O)Cn1c(-c2cscn2)nc2ccccc21	0	0.2	78.5*	98.5*	-0.45
O=C(N/N=C/c1ccc2c(c1)OCO2)c1ccccn1	0.7	0.9	9.8	34.2	0.85
O=C(Nc1ccc2c(c1)OCCO2)C1CCCN(S(=O)(=O)c2cccnc2)C1 (stereo not drawn)	1	0.9	7.1	-1.2	.
Cc1[nH]c2ccccc2c1C(=O)CN1CCCCC1CCO (stereo not drawn)	0.8	0.7	31.6	17.5	2.11
CCOC(=O)Nc1c(C(=O)OC)[nH]c2cccc(OC)c12	0.8	0.9	9.9	17.3	0.09
O=C(CNC(=O)c1cccs1)c1ccc(F)cc1	.	.	.	.	0.22
COc1ccc(C(=O)NC(C)c2nnc(SCc3ccc(Cl)c(Cl)c3)n2C)cc1 (stereo not drawn)	1	0.9	11.3	0.8	0.87
Cc1ccccc1OCCCCCn1ccnc1	0	0	100.3*	100.4*	-0.31
COc1ccc(Oc2nc(SC)nc3ccccc23)cc1	1	1.1	-5.7	1.2	-0.41
CCOC(=O)CSc1nnc(-c2ccoc2C)n1-c1ccc(OCC)cc1	0.1	0.2	82.2*	91.6*	1.97
C#CCn1cnc2c(cnn2-c2ccc(C)c(C)c2)c1=O	0.4	0.7	27.4	64.2*	0.24
CCOc1ccc(S(=O)(=O)NCCCN2CCOCC2)cc1	1	1.2	-23.9	0.8	0.21
CCOC(=O)c1cn(-c2nc(-c3ccc(Cl)c(Cl)c3)cs2)c2c(F)c(N3CCOCC3)c(F)cc2c1=O	1.1	0.8	17.4	-5.2	0.32
COCc1nnc(NC(=O)CSCc2ccccc2)s1	0.9	0.9	13.4	5.4	0.75
O=C(NCc1ccco1)C(c1cccs1)N(C(=O)C1COc2ccccc2O1)c1cccc(O)c1 (stereo not drawn)	0	0.1	93.6*	96.8*	-1.83
CCc1nc2cc(Cl)c(Cl)cc2[nH]1	0.4	0.8	25.0	59.3*	0.66
c1cnc(N2CCN(Cc3c[nH]c4ccccc34)CC2)nc1	0.5	0.7	34.9	45.6	0.43
CCN(CC)S(=O)(=O)c1cccc(C(=O)N[C@H](C(=O)NCc2ccccc2F)C(C)C)c1	0.8	0.2	84.7*	20.3	1.26
Cc1cc(C(=O)CSc2nnc(-c3ccccc3)n2Cc2ccc3c(c2)OCO3)c(C)n1C	0.9	1.1	-7.5	13.0	0.18
